Molecules are shown by their SMILES. The whole screen tested about 320,000 compounds, of which about 2,100 (0.66%) were called active.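 The calls were made as follows: active = inhibition above the mean inhibition of all tested compounds plus 3 SD, set per campaign (cut at about 40% in these data); inactive = the rest.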 This excerpt belongs to a sample that is enriched for actives.

The target in the test is Induced myeloid leukemia cell differentiation protein Mcl-1 (Homo sapiens) (UniProt Q07820). Kind of test: MCL1-BIM peptide interaction disruptors – biochemical, fluorescence polarization, primary screen (AID 2057).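 Also: 0% = DMSO wells and 100% = unlabeled Bim-BH3 peptide control; higher means more loss of mP so more displacement of Bim peptide.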 Conditions: GST-MCL1 / FITC-Bim-BH3 fluorescence polarization; at 10.9 µM; hits give high values. For orientation: In fluorescence polarisation assays a small probe gives low polarisation when free and higher when bound to something large.
Sequence of Induced myeloid leukemia cell differentiation protein Mcl-1 (Homo sapiens) (Q07820 whole entry, looked up): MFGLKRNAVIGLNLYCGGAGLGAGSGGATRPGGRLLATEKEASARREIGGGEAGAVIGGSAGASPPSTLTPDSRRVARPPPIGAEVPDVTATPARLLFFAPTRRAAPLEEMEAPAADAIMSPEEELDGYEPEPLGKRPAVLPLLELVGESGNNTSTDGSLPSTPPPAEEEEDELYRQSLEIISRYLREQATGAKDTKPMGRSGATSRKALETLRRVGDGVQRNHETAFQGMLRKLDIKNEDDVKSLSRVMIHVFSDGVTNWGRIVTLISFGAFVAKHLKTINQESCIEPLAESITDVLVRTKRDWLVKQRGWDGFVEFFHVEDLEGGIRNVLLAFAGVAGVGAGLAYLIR
For the molecule `CN(C)N=Nc1ccc2nc[nH]c2c1`, the inhibition is 2.69% (inactive).

Regarding `COc1ccc(Nc2ccc([N+](=O)[O-])cn2)cn1`, the inhibition is 48.7% (active).

As for `CCNc1nc(N)nc(-c2cc(Cl)ccc2OC)n1`, the inhibition is -1.8% (inactive).

Take `O=C(COC(=O)/C=C/c1ccc(OC(F)F)cc1)NC1CCCCC1`: the inhibition is -2.99% (inactive).

For `N#CC1=C(N)C(C#N)(C#N)[C@H](c2ccsc2)[C@H]2COCC=C12`, the inhibition is 32.7% (inactive).

Turning to `COCc1c(N)c(C)nc(Cl)c1C#N`, the inhibition was 8.83% (inactive).

On to `COc1cccc(-c2nc(CS(=O)CC(=O)NCc3ccc(F)cc3)c(C)o2)c1` (stereo not given), for which the inhibition was 0.44% (inactive).

As for `C/C(=N\NC(=O)c1ccoc1C)c1ccccc1O`, the inhibition is 4.86% (inactive).

With `Oc1cc2c(cc1O)CN(C(=S)NCCc1ccc(Cl)cc1)CCC2`, the inhibition was 34.4% (inactive).

For `O=C(Nc1nccs1)c1cc(S(=O)(=O)N2CCOCC2)c(Cl)cc1Cl`, the inhibition was 5.02% (inactive).

With `CCN(CC)CCNC(=O)c1sc2ncn(CC(=O)Nc3ccc(C)c(Cl)c3)c(=O)c2c1C`, the inhibition is -4.53% (inactive).

Turning to `COC(=O)CCCC1=CC2=CC(=O)C(C)(OC(=O)c3cccs3)C(=O)C2=CN1CC1CC1` (stereo not given), the inhibition is 17.1% (inactive).

For `CC(C)N(C(=O)COC(=O)c1ccccc1C(=O)N1CCN(c2ccc(F)cc2)CC1)C(C)C`, the inhibition is 11.2% (inactive).

For the molecule `Cc1cc(/C=C2\SC(=O)N(C)C2=O)c(C)n1-c1cccc(C(=O)O)c1`, the inhibition was 10.5% (inactive).

In the case of `COc1ccccc1N1CCN(C(=O)c2cc(=O)c3cc(C)cc(C)c3o2)CC1`, the inhibition was 0.82% (inactive).

Regarding `COc1ccccc1N1CC(C(=O)NCCN2C(=O)S/C(=C\c3cccnc3)C2=O)CC1=O` (stereo not given), the inhibition was 14.4% (inactive).

In the case of `COC(=O)c1c(NC(=O)c2ccc(S(=O)(=O)N3CCOCC3)cc2)sc2c1CCN(C(C)C)C2`, the inhibition was -0.44% (inactive).

For the molecule `CCn1c(SCc2ccccc2)nc2cc(OC)c(OC)cc2c1=O`, the inhibition is 3.42% (inactive).

Turning to `COc1ccc(NC(=O)C(=O)NCC(c2ccco2)N2CCc3ccccc3C2)cc1` (stereo not given), the inhibition is 2.73% (inactive).

On to `O=C(OCC1OC(Oc2ccc(O)cc2)C(O)C(O)C1O)c1ccccc1` (stereo not given), for which the inhibition is -1.58% (inactive).

Consider `Cc1coc2c(O)cc3c(c12)OC1(N2CCCCC2)C(=O)NCCCC31` (stereo not given), for which the inhibition is 48.6% (active).

For `O=C1c2ccccc2C(=O)N1c1cccc2ccccc12`, the inhibition is 2.1% (inactive).

As to `CCOC(=O)C1CCCN(C(=O)COc2ccc(N(C)S(=O)(=O)c3ccc(C)cc3)cc2)C1` (stereo not given), the inhibition was -2.82% (inactive).

Take `CSc1ccccc1-c1nnc(-c2ccc(Cl)cc2)o1`: the inhibition is -2.22% (inactive).

Consider `CCCn1c(C2CCCN2c2nc(-c3ccc(C)cc3)cs2)nc2cc(Cl)c(N3CCCCC3)cc21` (stereo not given), for which the inhibition is 75.2% (active).

In the case of `Cc1c(CC(=O)N2CCN(C(=O)C3COc4ccccc4O3)CC2)c(=O)oc2c(O)c(O)ccc12` (stereo not given), the inhibition is 57.5% (active).

`Cc1cc(C)nc(-n2ncc3c2CC(c2ccc(C(C)C)cc2)CC3=O)n1` (stereo not given): the inhibition is 2.19% (inactive).

`Nc1cc(N)nc(SCC(=O)Nc2cccc(S(=O)(=O)N3CCCCC3)c2)n1`: the inhibition was -0.58% (inactive).

With `O=C(CNC(=O)c1ccc(F)cc1)c1ccccc1`, the inhibition was -5.56% (inactive).

Take `COc1ccc2nc(N3CCCC(O)C3)c(C#N)cc2c1` (stereo not given): the inhibition is 26.1% (inactive).

Consider `Cc1ccc(C(=O)NC(=S)Nc2ccccc2C)cc1`, for which the inhibition is 4.14% (inactive).

Consider `COc1ccccc1N1CCN(S(=O)(=O)CCNC(=O)c2ccc(OC(C)C)cc2)CC1`, for which the inhibition is -5.21% (inactive).

For the molecule `Clc1ccccc1CSc1nnc(-c2ccco2)c(-c2ccco2)n1`, the inhibition is 79.9% (active).

In the case of `C=CCNC(=O)CSc1nc2scc(-c3ccco3)c2c(=O)n1CC=C`, the inhibition was -5.54% (inactive).

Turning to `CCC1(C)Cc2c(sc3nc(SC)[nH]c(=O)c23)CO1` (stereo not given), the inhibition is 6.42% (inactive).

Regarding `COc1ccc2oc(=O)c(C(=O)NCc3ccccn3)cc2c1`, the inhibition is 0.27% (inactive).

`Cc1nc2nc(C)c(NS(=O)(=O)c3ccc(C(C)(C)C)cc3)c(=O)n2[nH]1`: the inhibition is 0.66% (inactive).

Turning to `CCc1nnc(SCc2cccc(F)c2)nc1CC`, the inhibition is 0.71% (inactive).

Consider `COc1ccc(OC)c(NC(=O)CN(C)CCOc2ccc(Br)cc2)c1`, for which the inhibition was -19.6% (inactive).

Regarding `CCOc1ccc(NC(=O)CN(C)C(=O)Cn2c(=O)cnc3ccccc32)cc1OCC`, the inhibition was 3.26% (inactive).

In the case of `Cc1ccc(S(=O)(=O)C(C#N)c2nc3ccccc3nc2N2CCCC2)cc1C` (stereo not given), the inhibition was 75.8% (active).

As to `Nc1cc(N2CCCCCC2)c2nonc2c1[N+](=O)[O-]`, the inhibition is 48% (active).

Take `Cc1cc2oc3ccc(NCCC4CCCN4C)cc3c(=O)c2cc1C` (stereo not given): the inhibition was 41.8% (active).

Consider `Oc1ccc(-c2onc3ccc(Cl)cc23)cc1`, for which the inhibition is -2.01% (inactive).

With `CCCCn1c(N)c(N(CCOC)C(=O)c2sc3ccccc3c2Cl)c(=O)[nH]c1=O`, the inhibition is -3.09% (inactive).

`COCCn1c(N)c(N(Cc2ccccc2)C(=O)C2CCCCC2)c(=O)[nH]c1=O`: the inhibition is 0.45% (inactive).

Turning to `CN(C)S(=O)(=O)c1ccc(N/C=C(\[N+](=O)[O-])S(=O)(=O)c2ccccc2)cc1`, the inhibition was 2.14% (inactive).

Consider `Nc1nc(NCC(=O)O)nc(N2CCCCCC2)c1[N+](=O)[O-]`, for which the inhibition is 1.22% (inactive).

As for `O=C(CCCn1c(SCC(=O)c2ccc(F)cc2)nc2ccccc2c1=O)NCc1ccco1`, the inhibition is 2.72% (inactive).

Take `Cc1cccc[n+]1CC(=O)c1ccccc1`: the inhibition was 9.96% (inactive).

With `O=C(COC(=O)c1cccc(Br)c1)Nc1cccc2c1C(=O)c1ccccc1C2=O`, the inhibition is -1.24% (inactive).

Turning to `Cc1csc(NC(=O)CSc2nc(=O)n(CCCN(C)C)c3c2CCC3)n1`, the inhibition was -0.83% (inactive).

For the molecule `CCC(C)[C@H]1COCCS(=O)(=O)N1Cc1ccc(C)cc1` (stereo not given in full), the inhibition was -11.6% (inactive).

Turning to `O=C(CN1CCN(c2ccccc2O)CC1)NC(=O)NCc1ccccc1`, the inhibition is 5.09% (inactive).

Turning to `O=C(COC(=O)c1ccccc1C(=O)N1CCN(c2ccccc2)CC1)NCc1ccccc1`, the inhibition is 51.8% (active).

Regarding `Cc1ccsc1C(=O)NCCc1ccco1`, the inhibition was 7.13% (inactive).

With `Cc1cccc(-c2nc(Nc3ccc(O)cc3)c3ccccc3n2)c1`, the inhibition was 3.74% (inactive).

As for `CC1CCN(C(=O)c2ccccc2NC(=O)Cc2ccccc2)CC1`, the inhibition was 2.82% (inactive).

For `COc1ccc(CNC(=O)c2cc3c(=O)n4ccccc4nc3n(CC3CCCO3)c2=N)cc1` (stereo not given), the inhibition is 9.61% (inactive).

In the case of `COc1ccc(/C=N/NC(=O)c2ccncc2)cc1CN1CCCc2ccccc21`, the inhibition is 9.1% (inactive).

For orientation: inhibition means the change of the read-out against control, counted positive when it falls.
